The record followed here is PubChem BioAssay AID893 (National Center for Advancing Translational Sciences (NCATS), 2007).

“And” between values parts separate entries of the source, which are not always exact repeats. Identical values can stand only once. About 5,700 (7.6%) of roughly 75,000 compounds were called active. About 7% were inconclusive and are not listed. This is one part of a sample in which actives are shown more often than they occur. Calls follow the shape of the dose curve; as a rule, active = well fitted inhibition curve with a large enough effect; inconclusive = small, poorly fitted or top-dose-only effect; inactive = no such curve, though single readings can be large or run the other way.
% is scaled to controls: 0 for no effect and ±100 for the full control effect; potency is read from the fitted curve at half-maximal effect.

The target of this assay is 3-hydroxyacyl-CoA dehydrogenase type-2 (Homo sapiens) (UniProt Q99714). The assay can be described thus: qHTS Assay for Inhibitors of HSD17B4, hydroxysteroid (17-beta) dehydrogenase 4.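 Also: the protocol describes HADH2 (HSD17B10) and not the HSD17B4 of the title; nearly all actives have a fitted effect of over 70% in size.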 Particulars: recombinant HSD17B10, NADH fluorescence kinetic; series mostly up to 57.1 µM; activity change, negative = inhibition: at the top concentration. In short, it runs like this:
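Activity followed as NADH fluorescence increase (ex 360, em 450 nm) every 30 seconds for 4 min, using final 90 uM beta-hydroxybutyryl CoA and 1 mM NAD+. Recombinant His-tagged enzyme, 20 nM, pH 9.0 Tris buffer, 15 min compound preincubation.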
`C=C(C)C1CC=C(C)C(O)C1` (stereo not drawn): the “activity change, negative = inhibition” value was 4.89% (inactive).
As for `Cc1ccc(Br)cc1`, the “activity change, negative = inhibition” value was 2.4% (inactive).
For `COC(=O)[C@@H]1C[C@@]2(O)[C@H](O)[C@H](O)[C@H](O)C[C@H]2N1Cc1ccc(C(C)(C)C)cc1`, the “activity change, negative = inhibition” value is 3.75% (inactive).
Same read-out and setting: to `Cc1ccc(S(=O)(=O)N2CCC(C(=O)N[C@@H](C)C(=O)NCc3ccccc3)CC2)cc1` belongs 6.7% (inactive); to `COc1cccc([C@H]2Oc3ccc(OC)cc3/C(=N\OCC[C@@H]3C=C[C@H](OC(C)=O)[C@H](COC(C)=O)O3)[C@@H]2O)c1`, -5.53% [at 11.4 µM] (inactive).
For the molecule `C=CCOC(=O)C(C(C)=O)C(NC(=O)OC)c1ccccc1` (stereo not drawn), the activity change, negative = inhibition is 10.6% [at 11.4 µM] (inactive).
Turning to `CC(C)c1cc(CN(C)C)c(O)c(C(C)(C)C)c1`, the “activity change, negative = inhibition” value is 5.05% [at 11.4 µM] (inactive).
As to `O=C(Cc1ccccc1)n1nc(-c2ccccc2)nc1NCc1ccco1`, the “activity change, negative = inhibition” value is 107% (inactive).
Still for that read-out and setting: to `CCOC(=O)c1cc2ccccc2nc1C` belongs 0.969% (inactive); to `COC(=O)[C@@]1(Cc2ccc(F)cc2)[C@@H]2[C@@H](CC(=O)[C@H]2CC(=O)C(=O)N2CCCC2)CN1C(=O)c1ccccc1`, -1.36% (inactive).
For `Nc1ncc(-c2cc3ccccc3oc2=O)s1`, the “activity change, negative = inhibition” value was -2.43% (inactive).
Regarding `O=C(NCc1ccccn1)c1ccc2nc(-c3ccco3)c(-c3ccco3)nc2c1`, the Potency is 12.6 µM (active).
For the molecule `CCC/C(O)=C1\C(=O)CC(C)(C)CC1=Nc1ccccc1OC`, the “activity change, negative = inhibition” value was 1.69% (inactive).
Take `NC1(C(=O)OCc2ccccc2)CCCC1`: the activity change, negative = inhibition was -22.7% [at 11.4 µM] (inactive).
As to `CCCn1c(SCC(=O)N2CCc3ccccc32)nnc1-c1ccncc1`, the “activity change, negative = inhibition” value is 0.0014% (inactive).
As for `N#CCC(=O)NC(=O)NCC1CC1`, the “activity change, negative = inhibition” value was 26.3% (inactive).
For `Cc1ccccc1CN1CCN(CC(=O)NCc2ccccn2)C1=O`, the “activity change, negative = inhibition” value was 1.1% (inactive).
With `CCc1c(C)nc2cc(-c3cccs3)[nH]n2c1=O`, the Potency was 31.6 µM (active).
Turning to `CN(C)CCSS(=O)(=O)O`, the activity change, negative = inhibition is 8.4% [at 11.4 µM] (inactive).
As for `CCN(CC)CCCCn1c(-c2ccccc2)nc2c(N3CCOCC3)nc(C)nc21`, the Potency is 20 µM (active).
Turning to `CN1C(C)(C)CC(NC(=O)CCC(=O)NC2CC(C)(C)N(C)C(C)(C)C2)CC1(C)C`, the “activity change, negative = inhibition” value is 2.35% (inactive).
For the molecule `Cc1cc(NCc2ccco2)n2c(nc3ccccc32)c1C#N`, the Potency is 3.16 µM (active).
Turning to `CCC(=O)N(Cc1cc2cc(OC)ccc2[nH]c1=O)c1ccccc1C`, the Potency was 25.1 µM (active).
In the case of `O=C1c2cccc3cccc(c23)N1CN1CCN(c2ccccn2)CC1`, the “activity change, negative = inhibition” value is 2.8% (inactive).
As for `CCCn1c(-c2ccc(F)cc2)nc2c(NCC3CCCN3CC)nc(C)nc21` (stereo not drawn), the Potency is 31.6 µM (active).
As for `c1ccc(CCN2CCN=C2Cc2ccccc2)cc1`, the activity change, negative = inhibition was 7.62% [at 11.4 µM] (inactive).
In the case of `Nc1c(C(=O)NCc2ccccc2)nnn1Cc1cccc(Cl)c1`, the “activity change, negative = inhibition” value is 8.84% (inactive).
The same measure, in the same setting: as for `CCCc1nc2c3cnn(-c4cccc(Cl)c4)c3ncn2n1`, the figure is -20.2% (inactive); as for `COc1nc(NCc2ccc(Cl)cc2)nc(OC)n1`, 9.75% (inactive).
For the molecule `COc1ccc(N2CCN(C(=O)CSc3nnc4ncccn34)CC2)cc1`, the Potency entry was “inactive”.
In the case of `O=C(Nc1ccccc1)N[C@H]1C[C@H](C(=O)O)Nc2cc(Cl)cc(Cl)c21`, the “activity change, negative = inhibition” value was -2.74% (inactive).
With `COc1ccccc1N1CCN(C(=O)c2cc3c(-c4ccc(Cl)cc4)nn(C)c3s2)CC1`, the “activity change, negative = inhibition” value was -6.74% (inactive).
As for `Cc1ccc(F)cc1NC(=O)c1cccc(N(C)C)c1`, the “activity change, negative = inhibition” value is 0.0915% (inactive).
Consider `CCC1=C(OC(=O)N(CC)CC)N2C(=O)OC(=NCCc3c[nH]c4ccccc34)[C@]2(C)[C@H]2C1=CC[C@H]1C(=O)N(CC)C(=O)[C@H]12`, for which the “activity change, negative = inhibition” value is -6.72% (inactive).
With `CO[C@@H]1COC(=O)C/C=C\[C@H](C)[C@@H](NS(=O)(=O)c2ccc(C)cc2)COC(=O)C/C=C\[C@@H]1C`, the activity change, negative = inhibition was 2.45% [at 11.4 µM] (inactive) and 8.54% [at 11.4 µM] (inactive).
With `CCOC(=O)c1nnn(-c2nonc2OC)c1-c1ccccc1`, the “activity change, negative = inhibition” value was -0.321% (inactive).
Regarding `Cc1c(C)c2c(c(C)c1O)CC[C@@](C)(CN1CCN(c3cc(N4CCCC4)nc(N4CCCC4)n3)CC1)O2`, the “activity change, negative = inhibition” value is -14.3% (inactive).
Turning to `Cn1c(COc2ccc(Cl)cc2)nc2ccccc2c1=O`, the “activity change, negative = inhibition” value was -28.2% (inactive).
As for `O=C(CSc1nnc(-c2ccccc2)o1)N1CCOCC1`, the “activity change, negative = inhibition” value was 11% (inactive).
Turning to `C[N+]1(CCN=C=NC2CCCCC2)CCOCC1`, the activity change, negative = inhibition is -0.294% [at 11.4 µM] (inactive).
Same read-out and setting: as for `Nc1ncn(C2OC(CO)C(O)C2O)c(=O)n1` (stereo not drawn), the figure is 3.46% (inactive); as for `Cc1ccccc1C(=O)O`, 1.89% (inactive).
Turning to `COc1ccc2oc(=O)c(C(=O)N3CCCc4ccccc43)cc2c1`, the “activity change, negative = inhibition” value is 4.06% (inactive).
As to `Cc1ccc(C)c(S(=O)(=O)n2cnc3ccccc32)c1`, the “activity change, negative = inhibition” value is -2.14% (inactive).
For the molecule `Fc1cccc(/C=N\N=C/c2cccc(F)c2)c1`, the “activity change, negative = inhibition” value is -3.93% (inactive).
Consider `Cc1cc(=O)oc(C)c1C(=O)Nc1cnc2ccccc2c1`, for which the “activity change, negative = inhibition” value was -0.842% (inactive).
On to `Cc1ccccc1NC(=O)NCc1ccco1`, for which the “activity change, negative = inhibition” value was -0.0132% (inactive).
`Cc1ccc(C)n1C(Cc1ccccc1)C(=O)O` (stereo not drawn): the Potency was 10 µM (active).
Take `COc1cc(C2C(C(=O)c3ccc(C)o3)=C(O)C(=O)N2Cc2cccnc2)ccc1O` (stereo not drawn): the “activity change, negative = inhibition” value was -28.4% (inactive).
In the case of `COc1cc2nc(N3CCN(C(=O)[C@@H]4CCCO4)CC3)nc(N)c2cc1OC`, the Potency is 12.6 µM (active).
Consider `O=C(C1CCN(CC2CCCCC2)CC1)N1CCCC1`, for which the “activity change, negative = inhibition” value is 3.46% (inactive).
The same measure, in the same setting: as for `O=C(Cn1cc2c(n1)CCCCC2)NCCN1CCOCC1`, the figure is 5.24% (inactive); as for `CCOC(=O)N1CCN(C(=O)c2n[nH]c(=O)c3ccccc23)CC1`, 0.0442% (inactive).
Regarding `CCC(=O)c1ccc(OCC(O)CN2C(=O)NC(C)(C)C2=O)cc1` (stereo not drawn), the “activity change, negative = inhibition” value is 6.49% (inactive).
As for `CC1CCCCC1NC(=O)CCS(=O)(=O)c1cccc2nonc12` (stereo not drawn), the “activity change, negative = inhibition” value was -8.2% (inactive).
For the molecule `O=C(NCc1ccccn1)c1cc2ccccc2oc1=O`, the Potency was 31.6 µM (active).
For `O=C(NCCc1ccc(Cl)cc1)C1CC(=O)N(C2CCCCC2)C1` (stereo not drawn), the “activity change, negative = inhibition” value is 4.48% (inactive).
For the molecule `O=C(NC1CCCCC1)c1ccc2c(=O)n(CC3CCCO3)c(=O)[nH]c2c1` (stereo not drawn), the Potency is 31.6 µM (active).
Consider `CN1CCc2c(sc3c2c(NCc2ccco2)nc2nnnn23)C1`, for which the Potency was 31.6 µM (active).
As to `COc1ccc(N2C(=O)CCC(C(=O)Nc3ccccn3)C2c2ccc(OC)c(OC)c2)cc1` (stereo not drawn), the “activity change, negative = inhibition” value is 16.6% (inactive).
Same read-out and setting: as for `CCSc1nc(C)nc2c1oc1ccccc12`, the figure is -23.1% (inactive).
For the molecule `CN(C(=O)COc1nnc(-c2cccs2)c(-c2cccs2)n1)c1ccccc1`, the “activity change, negative = inhibition” value was -8.5% (inactive).
Turning to `COc1cccc(NC(=O)Nc2nnc(N3CCCCC3C)s2)c1` (stereo not drawn), the “activity change, negative = inhibition” value was 3.2% (inactive).
